In the library only some 6.6% were active in any assay of this set; here they are far more common.
HepG2 tox-1 – kills HepG2 cells in TGF-b inhibitor counter-screen; Potency, µM (top dose mostly 46.1 µM), for the others: top-dose activity change, negative = cytotoxicity, hits mostly cytotoxic; HepG2 CAGA-GFP viability, ATP luminescence, 18 h; hit rate 0.76% among 410,000
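CellTiter-Glo luminescence gave cytotoxicity after 18 hours at 37 degrees C. The cells were HepG2 CAGA-GFP in 1% FBS DMEM, stimulated with 500 pg/mL TGF-beta after compound addition. %Activity was normalised to no-cell wells (complete cell-killing) and DMSO (no toxicity), and curves were fitted and classified.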
KB-V1 cytotox – kills drug-selected multidrug resistant KB-V1 cells. hit rate 3.4% among 400,000. KB-V1 MDR cells viability, CellTiter-Glo, 72 h. AID 1347076. Potency, µM (series often up to 46.1 µM), usual class: cytotoxic; note: % is set by controls: 0 for no effect and ±100 for the full control effect; nearly all actives have a fitted effect of over 60% in size
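In this primary screen, KB-V1 cells overexpressing P-gp are incubated with library compounds (lowest to highest concentration) for 72 h at 37 degrees C before a luminescent ATP viability read.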
TGFb SMAD3 inh – TGF-b pathway inhibition. AID 588855. Potency, µM (titrated, usually from 46.1 µM), inactives show at the highest dose activity, negative = inhibition, actives largely listed as inhibitors. hit rate 1.2% among 410,000. HepG2 CAGA-GFP TGF-b/SMAD3 reporter, GFP fluorescence, 18 h; TGF-beta stimulated, 500 pg/mL final; note: % is set by controls: 0 for no effect and ±100 for the full control effect; nearly all actives have a fitted effect of over 65% in size
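Using HEPG2 CAGA-GFP reporter cells at 1000 cells/well, we pinned test compounds, stimulated with recombinant TGF-beta (500 pg/mL final) and measured total well GFP after 18 h.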
KB-3-1 cytotox – KB-3-1 parental cell cytotoxicity. Potency, µM (doses to about 46.1 µM), most hits filed as cytotoxic. KB-3-1 viability, CellTiter-Glo ATP luminescence, 72 h. hit rate 1.4% among 400,000; note: % is set by controls: 0 for no effect and ±100 for the full control effect; nearly all actives have a fitted effect of over 60% in size
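Here the drug-naive KB-3-1 line serves as comparator for MDR sub-line selectivity; cells received compound titrations, 72 h at 37 °C, then CellTiter-Glo readout.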
HT1080 IDH1KD tx – kills HT-1080 cells with IDH1 knockdown. HT-1080 IDH1 knockdown viability, ATP luminescence, 48 h. Potency, µM (highest dose often 46.1 µM), without a hit: top-dose activity, negative = toxicity, hits mostly cytotoxic. hit rate 2% among 360,000. AID 686971;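 note: 0% = DMSO wells and -100% = cell-free medium wells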
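Viability of IDH1-knockdown HT-1080 fibrosarcoma cells was assessed by CellTiter-Glo after 48 h at 37 °C with titrated compound; concentration-effect curves were classified by fit quality and response size.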
HT1080NT lethal – kills 2HG-producing HT-1080-NT fibrosarcoma cells; HT-1080-NT fibrosarcoma viability, CellTiter-Glo ATP luminescence, 48 h; Potency, µM (series often up to 46.1 µM), inactives show at the highest dose activity, negative = less viability, hits mostly cytotoxic; hit rate 1.6% among 360,000; AID 686970;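 note: NT is the 2HG producing partner of a matched IDH1 knockdown line; 0% = DMSO-treated cells and -100% = media-only wells without cells; nearly all actives have a fitted effect of over 55% in size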
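A 48-hour cytotoxicity screen used HT-1080-NT cells plated 2 hours before compound delivery. ATP-based CellTiter-Glo luminescence measured viability, normalized to DMSO and no-cell controls.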
TGFb CAGA inh – confirmation of TGF-b signaling inhibitors in HepG2 reporter cells. HepG2 CAGA-GFP TGF-b reporter, GFP fluorescence, 18 h; cells stimulated with TGF-beta, 500 pg/mL. shares compounds with TGFb SMAD3 inh. hit rate 63% among 1,600. Potency, µM (top dose mostly 46.1 µM), without a hit: at the top dose activity, negative = inhibition, usual class: inhibitors; note: % is set by controls: 0 for no effect and ±100 for the full control effect; nearly all actives have a fitted effect of over 65% in size
HepG2 tox-2 – HepG2 cytotoxicity, TGF-b inhibitor counterscreen | Potency, µM (doses to about 46.1 µM), for inactives: at the highest dose activity, negative = cytotoxicity, hits mostly inhibitors | shares compounds with TGFb SMAD3 inh | AID 720535 | hit rate 27% among 1,600 | HepG2 CAGA-GFP viability, ATP luminescence, 18 h; cells stimulated with TGF-beta, 500 pg/mL; note: % is set by controls: 0 for no effect and ±100 for the full control effect; nearly all actives have a fitted effect of over 70% in size
TGFb CCL64 inh – TGF-b inhibition, CCL64 orthogonal assay | CCL64 CAGA-GFP reporter, TGF-b stimulated, GFP fluorescence, 18 h | AID 720536 | Potency, µM (highest dose often 46.1 µM), for the others: at the top dose activity, negative = inhibition, hits mostly inhibitors | shares compounds with TGFb SMAD3 inh | hit rate 41% among 1,600; note: nearly all actives have a fitted effect of over 65% in size
COP TGFb inh – validation of TGF-b inhibitors in HepG2 COP promoter reporter | Potency, µM (top dose mostly 46.1 µM), inactives show top-dose activity, negative = inhibition, actives largely listed as inhibitors | hit rate 3% among 1,600 | shares compounds with TGFb SMAD3 inh | HepG2 COP-GFP TGF-b reporter, GFP fluorescence, 18 h; cells stimulated by added recombinant TGF-beta; note: nearly all actives have a fitted effect of over 70% in size
Starred values were filed as active, the others as inactive; i = inactive; ? = inconclusive; · = not tested or not shown; ! = a repeat was not active. Calls come from the whole dose curve; as a rule, active = well fitted curve in the direction sought with a large enough effect; inconclusive = small, poorly fitted or top-dose-only effect, or another doubt; inactive = no such curve, though single readings can be large; an effect the other way counts as inactive or inconclusive. Potency is the fitted concentration of half-maximal effect.

SMILES	HepG2 tox-1	KB-V1 cytotox	TGFb SMAD3 inh	KB-3-1 cytotox	HT1080 IDH1KD tx	HT1080NT lethal	TGFb CAGA inh	HepG2 tox-2	TGFb CCL64 inh	COP TGFb inh
N#Cc1cn(C2OC(CO)C(O)C2O)c2ncnc(N)c12 (stereo unspecified)	-36%	?	0.1µM*	0.0073µM*	0.21µM*	?	0.23µM*	0.15µM*	0.1µM*	12%
NC(=O)c1cn(C2OC(CO)C(O)C2O)c2ncnc(N)c12 (stereo unspecified)	-47%	0.0073µM*!	0.11µM*	0.021µM*	0.12µM*	0.33µM*	0.092µM*	0.065µM*	0.23µM*	-12%
CS(=O)(=O)Nc1ccccc1C(=O)Nc1cc(Cl)cc(Cl)c1	-26%	i	7.1µM*	i	11µM*	?	7.3µM*	?	8.2µM*	57%
CC(C)c1oc(=O)cc2c1[C@@H](O)[C@H]1OC(=O)[C@@]3(C)C[C@@H](O)[C@@H](O)[C@@]2(C)C13 (stereo partly specified)	-25%	i	8.9µM*	8.2µM*	10µM*	?	2.9µM*	?	5.2µM*	16%
COc1ccc(CC2C(=O)NC(C)C(=O)N(C)C3C(=O)N(C)C(Cc4ccc(O)c(c4)Oc4ccc(cc4)C3O)C(=O)NC(C)C(=O)NC(C)C(=O)N2C)cc1 (stereo unspecified)	-20%	i	-116%	0.16µM*	0.073µM*	0.46µM*	0.0065µM*	1.6µM*	0.012µM*	5%
CN(CCc1ccccc1)C(=O)c1ccc(NC(=O)Cc2cccc([N+](=O)[O-])c2)cc1	25%	i	?	?	1%	-6%	·	·	·	·
OCC1OC(n2cnc3cc(Cl)c(Cl)cc32)C(O)C1O (stereo unspecified)	-45%	i	?	i	?	?	·	·	·	·
COc1cc2cc(C(=O)N3CC(COS(C)(=O)=O)c4ccc(O)cc43)[nH]c2c(OC)c1OC (stereo unspecified)	-92%	0.0092µM*	0.089µM*	?	0.13µM*	2.9µM*	0.0058µM*	0.033µM*	0.0058µM*	42%
CNc1ccc2oc(C[C@H]3O[C@@]4(CC[C@H]3C)O[C@H]([C@H](C)C(=O)c3ccc[nH]3)[C@H](C)C[C@H]4C)nc2c1C(=O)O	7.1µM*	3.7µM*	5µM*	4.1µM*	2.1µM*	1.5µM*	2.1µM*	1.5µM*	1µM*	6.5µM*
CCOc1ccccc1NC(=O)Cn1c(=O)oc2ccccc21	-23%	i	6%	i	-6%	16%	·	·	·	·

Assay outcomes: PubChem BioAssay, National Center for Advancing Translational Sciences (NCATS)
